Assay results: PubChem BioAssay (NCATS)
Records with an inconclusive call do not appear. Active and inactive are the calls of the source. The call rests on the fitted dose curve.

Assay: qHTS for identification of novel therapeutic agents for treatment of microphthalmiaassociated transcription factor (MiT) renal cell carcinoma (RCC) (AID 1963991)
Details: CellTiter-Glo, 48 h; for z-score: stronger effect = lower value
Excerpt: PI: Marston Linehan Ph.D.
Urologic Oncology Branch, Center for Cancer Research (CCR)
National Cancer Institute (NCI), National Institute of Health (NIH), Bethesda, Maryland
MiT-Renal Cell Carcinoma (RCC) is characterized by genomic translocations involving microphthalmia-associated transcription factor (MiT) family members TFE3, TFEB, or MITF. MiT-RCC represents a specific subtype of sporadic RCC that is predominantly seen in young patients and can present with heterogeneous histological features making diagnosis challenging. Moreover, the disease biology of this aggressive cancer is poorly understood and there is no accepted standard of care therapy for patients with advanced disease. Tumor-derived cell lines have been established from human TFE3-RCC providing useful models for preclinical studies. TFE3-RCC tumor derived cell lines and their tissues of origin were characterized by IHC and gene expression analyses. An unbiased high-throughput drug screen was performed to identify novel therapeutic agents for treatment of MiT-RCC. Potential therapeutic candidates were validated in in vitro and in vivo preclinical studies. Mechanistic assays were conducted to confirm the on-target effects of drugs. The results of a high-throughput small molecule drug screen utilizing three TFE3-RCC tumor-derived cell lines identified five classes of agents with potential pharmacological efficacy, including inhibitors of phosphoinositide-3-kinase (PI3K) and mechanistic target of rapamycin (mTOR), and several additional agents, including the transcription inhibitor Mithramycin A. Upregulation of the cell surface marker GPNMB, a specific MiT transcriptional target, was confirmed in TFE3-RCC and evaluated as a therapeutic target using the GPNMB-targeted antibody-drug conjugate CDX-011. […] The results of the high-throughput drug screen and validation studies in TFE3-RCC tumor-derived cell lines have provided in vitro and in vivo preclinical data supporting the efficacy of the PI3K/mTOR inhibitor.
SEQUENCE No. (e.g., 1, 2, 3, etc.); […] (e.g., Cells, Incubation, Reagent, etc.); VALUE; DESCRIPTION.
1; Cells; 3 uL; white, solid-bottom Grenier assay plate.
2; Compounds; 23 nL; Kalypsis pin-tool (Wako USA).
3; Incubation; 48 hr; 37 C, 5% CO2, 95% humidity.
4; Reagent; 3 uL; CellTiter-Glo reagent (Promega).
5; Incubation; 15 min; room temperature.
6; Detection; Luminescence; ViewLux plate reader (PerkinElmer).
NOTES (numbers refer to Sequence numbers above)
1. Quantitative high-throughput screening (qHTS) of 1912 pharmacologically defined small molecule compounds was conducted on three TFE3-fusion cell lines bearing three different fusion partners (UOK109, UOK124, UOK145). Briefly, 500 cells in complete growth media were plated into white, solid-bottom, 1536-well tissue culture treated plates (Grenier Cat. 789173-F) using a Multidrop Combi cassette dispenser.
2. Twenty-three nanoliter of 1912 pharmacologically defined small molecule compounds of the NCATS Mechanism Interrogation PlatE (MIPE) version 4.0 were added to each assay plate using a Pintool Dispenser (Wako) equipped with 1536 pin head.
3. Plates were covered with stainless steel gasketed lids and incubated for 48 hours at standard cell culture conditions.
4. Viability was assessed by adding 3uL of CellTiter-Glo detection reagent (Promega).
5. Plates were covered with gasket lids and incubated for 15 minutes at room temperature.
6. Luminescence was measured on a ViewLux plate reader (PerkinElmer). Post-screen data processing used DMSO controls as 100% viability and empty wells as 0% viability and dose response curve fitting was done for all 11 concentrations for each compound.

[1] = TFE3-RCC UOK109 viability, measured here: UOK109 Z-AUC
[2] = TFE3-RCC viability, measured here: UOK124 Z-AUC
[3] = TFE3-RCC viability, measured here: UOK145 Z-AUC
Potency means the concentration at half of the fitted maximal effect.

Compound | Potency (TFE3-RCC UOK109 viability) | z-score [1] | z-score [2] | z-score [3]
C[C@@H]1O[C@@H](O[C@H]2C[C@@H](O)[C@]3(CO)[C@H]4[C@H](O)C[C@]5(C)[C@@H](C6=CC(=O)OC6)CC[C@]5(O)[C@@H]4CC[C@]3(O)C2)[C@H](O)[C@H](O)[C@H]1O | 16.6 nM (active) | -3.9 | -2.36 | -3.38
Cn1c(CCCC(=O)O)nc2cc(N(CCCl)CCCl)ccc21 | – | 1.39 | 2.59 | 0.899
COC[C@@H](NC(C)=O)C(=O)NCc1ccccc1 | – | -0.0332 | 0.828 | 0.367
Cc1cccc(C)c1NC(=O)CN1CCCC1=O | – | 1.77 | 0.0528 | 0.844
C#CCN(C)[C@H](C)Cc1ccccc1 | – | 0.064 | -0.193 | 0.147
O=C1CC[C@@]2(O)[C@H]3Cc4ccc(O)c5c4[C@@]2(CCN3CC2CC2)[C@H]1O5 | – | 0.814 | 0.454 | 1.09
CCCC(C)(COC(N)=O)COC(=O)NC(C)C (stereo not given) | – | -0.172 | 0.563 | 0.256
CN(C)[C@@H]1C(=O)C(C(N)=O)=C(O)[C@@]2(O)C(=O)C3=C(O)c4c(O)cccc4[C@@](C)(O)[C@H]3C[C@@H]12 | – | 1.21 | 0.89 | 1.72
CNCC(O)c1ccc(O)cc1 (stereo not given) | – | 0.0605 | 0.435 | -0.102
NCC1(CC(=O)O)CCCCC1 | – | 0.318 | 0.516 | -0.0302
CN(C)CCc1ccc(O)cc1 | – | 2.07 | 0.378 | 0.923
COc1ccc(C(=O)c2c(C)n(CCN3CCOCC3)c3ccccc23)cc1 | – | 0.603 | 0.604 | 0.655
CC1=C2C[C@@H]3[C@@H](CC=C4C[C@@H](O)CC[C@@]43C)[C@@H]2CC[C@]12O[C@H]1C[C@H](C)CN[C@H]1[C@H]2C | – | 0.302 | -0.274 | 0.235
